Cycloheximide cs = affects cycloheximide protein synthesis inhibition readout, counter-screen. cell reporter, cycloheximide protein synthesis inhibition counterscreen. max response, %. hit rate 12% among 300,000; in the data active = max response mostly above about 13%, no sharp cut-off; inactive = mostly below about 14%; note: read at 38.3 µM for the half of the compounds with a filed dose; 0% is about no effect
Sm TGR block = inhibitors of Schistosoma mansoni thioredoxin glutathione reductase. Q962Y6. hit rate 3% among 360,000. Potency, µM (top dose mostly 114 µM), for the others: at the highest dose activity change, negative = inhibition, usual class: inhibitors. purified TGR, DTNB reduction, TNB absorbance 405 nm; note: potency is the fitted concentration of half-maximal effect; % is set by controls: 0 for no effect and ±100 for the full control effect; nearly all actives have a fitted effect of over 60% in size
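TGR 20 nM + NADPH 100 uM (dispensed conc.), cpd preinc 15 min RT; start with NADPH (500 uM addition) then DTNB (15 mM addition). Kinetic TNB absorbance, 405 nm filter. Four-parameter Hill fit across titration.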
Tb PYK inh = T. brucei pyruvate kinase inhibition. Q57TT1. TbPYK enzyme, Kinase-Glo Plus ATP luminescence, 45 min. Potency, µM (highest dose often 76.8 µM), inactives show top-dose activity, negative = inhibition, actives largely listed as inhibitors. hit rate 0.12% among 410,000; note: potency is the fitted concentration of half-maximal effect; % is set by controls: 0 for no effect and ±100 for the full control effect; nearly all actives have a fitted effect of over 50% in size
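In this concentration-response screen, enzyme-free wells defined baseline while DMSO plates tracked drift. Each reaction combined TbPYK, substrate, compound and 130 uM ADP for 45 min at room temperature. Kinase-Glo Plus luminescence gave the signal.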
LmPK inh = LmPK (Leishmania mexicana) enzyme inhibition. hit rate 0.37% among 290,000. Q27686. Potency, µM (top dose mostly 57.5 µM), for the others: top-dose activity change, negative = inhibition, usual class: inhibitors. purified LmPK, Kinase-Glo ATP luminescence, 1 h; note: potency is the fitted concentration of half-maximal effect; % is set by controls: 0 for no effect and ±100 for the full control effect
Target sequence (Q27686 whole entry, looked up): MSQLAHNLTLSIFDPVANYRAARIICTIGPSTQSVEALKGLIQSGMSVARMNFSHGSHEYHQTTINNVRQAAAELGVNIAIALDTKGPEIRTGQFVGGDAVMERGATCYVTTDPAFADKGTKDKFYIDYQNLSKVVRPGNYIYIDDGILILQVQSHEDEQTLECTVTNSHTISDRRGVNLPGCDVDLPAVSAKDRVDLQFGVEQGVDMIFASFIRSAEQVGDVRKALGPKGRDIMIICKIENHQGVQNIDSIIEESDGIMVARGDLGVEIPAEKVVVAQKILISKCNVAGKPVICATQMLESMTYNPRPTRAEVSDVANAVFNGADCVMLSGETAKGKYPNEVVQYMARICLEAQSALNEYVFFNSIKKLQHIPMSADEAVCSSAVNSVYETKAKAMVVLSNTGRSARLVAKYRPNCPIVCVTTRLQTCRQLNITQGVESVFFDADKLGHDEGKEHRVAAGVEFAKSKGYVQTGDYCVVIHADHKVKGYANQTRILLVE
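0.1 nM LmPK, 0.5 mM PEP, 0.1 mM ADP; 50 mM imidazole pH 7.2, 7 mM MgCl2, 50 mM KCl; 1 h RT. Kinase-Glo luminescence readout, normalized to no-enzyme (full inhibition) and uninhibited wells.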
Giardia FBPA inh = Giardia lamblia aldolase inhibition; A8B2U2; purified Giardia FBPA; Potency, µM (series often up to 59.6 µM), inactives show at the top dose activity, negative = inhibition, hits mostly inhibitors; hit rate 0.71% among 290,000; AID 2451; note: potency is the fitted concentration of half-maximal effect; % is set by controls: 0 for no effect and ±100 for the full control effect; nearly all actives have a fitted effect of over 55% in size
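40 nM FBPA preincubated 10 min at RT with compound (up to 57.5 uM final), then substrate plus GAPDH/TPI/NAD/arsenate coupling and diaphorase/resazurin added. Fluorescence read after 20 min at RT, 525/598 nm.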
Shiga toxin inh = blocks Shiga toxin action in Vero cells | Vero cells, Shiga toxin protein synthesis inhibition reporter | inhibition, % at 38.7 µM | hit rate 9.2% among 290,000 | AID 2315; in the data active = inhibition mostly above about 28%, no sharp cut-off; inactive = mostly below about 43%; note: 0% is about no effect
Starred values were filed as active, the others as inactive; i = inactive; ? = inconclusive; nt = no result shown; [ ] = dose if it differs, or a comment. Many of the other results were omitted from the sample, so hits are more common in it than they were. Unless noted, calls come from the whole dose curve; as a rule, active = well fitted curve in the direction sought with a large enough effect; inconclusive = small, poorly fitted or top-dose-only effect, or another doubt; inactive = no such curve, though single readings can be large; an effect the other way counts as inactive or inconclusive.

SMILES	Cycloheximide cs	Sm TGR block	Tb PYK inh	LmPK inh	Giardia FBPA inh	Shiga toxin inh
CC(=O)OCC(NC(=O)C(CCCCNC(=O)OCc1ccccc1)NC(=O)OC(C)(C)C)C1OC(n2ccc(=O)[nH]c2=O)C(OC(C)=O)C1OC(C)=O (centres undefined)	-2.9	nt	nt	nt	8.1%	-8.5
O=C1CC(N2CCCCCC2)C(=O)N1c1ccc2c(c1)OCO2 (centres undefined)	10.0	7.94µM*	-15.8%	-12.8%	5.1%	3.6
COc1ccc(-c2csc(NC(=O)C3CC(=O)N(c4ccc5c(c4)OCCO5)C3)n2)cc1 (centres undefined)	24.4*	-1.4%	0.3%	4.6%	-6.4%	13.9
COC(=O)[C@@H](NC(=O)O[C@H]1C(=O)c2ccc(OC)cc2O[C@@H]1c1ccc2c(c1)OCO2)C(C)C	23.1*	-0.2%	nt	0.8%	0.1%	-0.2
COc1ccc(C(=O)Nc2cccc(OC(=O)c3ccco3)c2)cc1	19.9*	7.7%	-7.8%	1.5%	-11.1%	44.5
CC(=O)c1sc(NC(=O)c2ccc(Cl)cc2)nc1C	29.9*	24.8%	1.7%	-7.1%	1.2%	71.0*
Clc1cccc(Oc2cnc3ccccc3n2)c1	22.3*	4.9%	-3.0%	-4.5%	5.9%	33.1
O=C1CC(N2CCCCCC2)C(=O)N1c1ccc(F)cc1 (centres undefined)	-4.1	10µM*	-4.4%	-0.2%	2.5%	18.2
CC(=O)NC(c1ccc2ccccc2c1)c1ccc2cccnc2c1O (centres undefined)	-1.2	-2.6%	-12.1%	-5.1%	?	-21.1
CCc1cc(=O)oc2c3c(cc(OCC(=O)NCc4ccncc4)c12)OC(C)(C)CC3	-1.4	5.9%	0.1%	-5.3%	11.6%	-3.0
O=C(Nc1cccc(Cl)c1Cl)c1ccc2c(c1)N(Cc1cccc(Cl)c1)C(=O)c1ccccc1S2=O (centres undefined)	nt	21.3%	1.3%	nt	nt	nt
Cc1ccc(OCCOc2cccc(C=C3C(=O)NC(=O)NC3=O)c2)c(C)c1	110.2*	?	-15.3%	5.8%	-0.2%	109.7*
CCNc1ncc2nc(-c3ccc(Cl)cc3)c(=O)n(CCC#N)c2n1	nt	nt	nt	nt	0.5%	nt
COc1ccc(C(=O)c2c(N)c(C(=O)Nc3cccc(OC)c3)c3ccccn23)cc1	nt	0.7%	0.4%	nt	nt	nt
Cc1ccccc1-c1nc(CS(=O)CC(=O)NCc2ccccc2)c(C)o1 (centres undefined)	-2.3	22.4µM*	0.1%	-3.2%	7.6%	10.6
CCN(CC)CCNC(=O)CCCCn1c(=S)[nH]c2c([nH]c3ccc(OC)cc32)c1=O	-2.6	11.2%	?	2.82µM*	-9.3%	17.9
Cc1c(C=O)c(Cl)n(C)c(=O)c1C#N	6.8	?	-0.4%	-8.4%	9.98µM*	-5.0
O=C(c1ccc2c(c1)N(Cc1ccc(F)cc1)C(=O)c1ccccc1S2(=O)=O)N1CCCC1	nt	-1.9%	0.5%	nt	nt	nt
CCOC(=O)Cc1csc(SCn2nnc3ccccc3c2=O)n1	8.7	1.7%	-11.2%	-2.9%	-10.2%	5.9
CCOCC(O)COc1ccc(NC(=O)CC[S+](C)C)cc1 (centres undefined)	nt	nt	-5.0%	nt	nt	nt
Cc1noc(C(=O)Nc2ccc(Cl)cc2)c1Cl	-2.6	-0.9%	nt	-3.0%	-5.5%	-3.1
CN(/N=C/c1c[nH]c2ccccc12)c1cnn(-c2ccc(F)c(Cl)c2)c(=O)c1Cl	-5.4	-2.3%	-23.6%	9.3%	2.6%	14.0
COc1ccccc1/C=C/C(=O)c1cc(Br)ccc1OC(=O)c1ccco1	nt	nt	4.5%	nt	nt	nt
COc1ccc(-c2nc(SC)n(S(=O)(=O)c3ccccc3)n2)cc1	27.9*	7.5%	-3.3%	-0.7%	2.4%	96.0*
NS(=O)(=O)c1ccc(S(=O)(=O)N2CCCC(c3ccccc3)C2)cc1 (centres undefined)	nt	nt	7.2%	nt	nt	nt
SMILES	Cycloheximide cs	Sm TGR block	Tb PYK inh	LmPK inh	Giardia FBPA inh	Shiga toxin inh
COc1cc(C2C(C#N)=C(N)Oc3cc(C)n(CC4CCCO4)c(=O)c32)cc2c1OCO2 (centres undefined)	19.1	44.7µM*	3.5%	3.9%	?	27.7
c1ccc(Nc2cc(-c3ccoc3)ncn2)cc1	nt	nt	nt	nt	-21.2%	nt
Cc1ccc(C(=O)Nc2ccc(N3CCCC3)cc2)c(C)c1	14.8*	?	-11.9%	-1.4%	?	40.6
O=C(NCc1ccccn1)c1ccc(COc2ccc(Cl)cc2)o1	-2.4	?	3.0%	-9.8%	-7.2%	0.7
CN(c1ccccc1)S(=O)(=O)c1ccc(C(=O)OCC(=O)NCc2ccco2)cc1	-7.2	25.1µM*	-5.9%	-11.3%	-3.5%	-14.9
Oc1ccc(C=Nc2cccc3ccccc23)c(O)c1	14.2*	?	1.8%	0.9%	?	30.4
N#Cc1ccc2c(c1)C[C@]1(CCCCN3C(=O)c4ccccc4C3=O)Oc3cc(-c4ccccc4)oc(=O)c3[C@H]2O1	-1.3	4.9%[22.9 µM]	nt	-9.3%[11.5 µM]	14.2%[12.9 µM]	i
N#Cc1nc(-c2ccc(OCc3ccccc3)cc2)oc1NCc1cccnc1	2.4	6.5%	-2.6%	4.0%	-1.1%	39.8
Cc1ccc(C2=NN(S(C)(=O)=O)C(c3ccc4nccnc4c3)C2)cc1 (centres undefined)	18.6*	-5.3%	-3.3%	-0.6%	3.8%	46.0*
O=C(Nc1nc2c(s1)COc1ccccc1-2)c1cccs1	-4.1	-12.9%	?	-0.2%	-15.8%	4.6
O=C(NCCOCCOCCNC(=O)c1cccnc1)c1cccnc1	16.7*	0.0%	9.7%	-0.2%	1.1%	37.5
CCc1ccccc1NC(=O)CSc1nc2ncccc2o1	nt	4.0%	-9.1%	nt	nt	nt
COc1ccc(S(=O)(=O)Nc2cc3c(cc2NCc2ccccc2)n(C)c(=O)n3C)cc1	nt	-0.3%	-1.5%	nt	nt	nt
O=C(c1ccccc1)c1c[nH]c2ccccc12	34.7*	12.0%	-5.8%	-0.7%	-0.7%	63.6*
COc1cc(/C=C/C(=O)OCC(=O)NCc2ccco2)ccc1O	nt	28.2µM*	3.6%	nt	nt	nt
CCc1nn(CC(=O)NCCCOC)c(=O)c2cc3occc3n12	nt	-0.5%	-1.2%	nt	nt	nt
CCCc1cc(C(=O)NNC(=S)NCC2CCCO2)cs1 (centres undefined)	13.6*	2.6%	-5.3%	-0.1%	0.1%	6.3
Cc1cc(C)c2nc(NC(=O)CN3C(=O)NC4(CCCC4)C3=O)sc2c1	nt	1.1%	-0.9%	nt	nt	nt
CCC(=O)N(CCC1(c2ccccc2OC)CCOC(C(C)C)C1)Cc1ccco1 (centres undefined)	26.3*	-33.0%	-1.5%	5.0%	-0.5%	30.5
c1ccc(-c2nnc(-c3ccccn3)c(-c3ccccn3)n2)nc1	-4.1	0.4%	3.4%	2.3%	?	17.0
O=C(CCc1nc2ccccc2s1)Nc1cccnc1	17.7	3.7%	1.8%	12.5%	-9.8%	13.2
O=C(c1ccc(Cl)cc1)N1CCc2ccccc21	32.8*	22.8%	-2.4%	-1.3%	7.0%	46.0
COCCNC(=O)c1ccc(C2SCC(=O)N2Cc2ccco2)cc1 (centres undefined)	-1.5	22.4µM*	-16.9%	0.8%	-4.9%	12.3
Nc1c(C(=O)Nc2ccc(Cl)c(C(F)(F)F)c2)sc2nc(-c3ccncc3)ccc12	nt	0.0%	-7.8%	nt	nt	nt
O=C(NN=C(c1ccccc1)c1ccccn1)c1ccccc1	nt	nt	-6.2%	nt	nt	nt
CN(c1cccc(Cl)c1)S(=O)(=O)c1cccc(C(=O)Nc2nc3ccccc3[nH]2)c1	24.2*	6.0%	-5.4%	1.7%	12.5%	31.7
O=C(c1ccc(N2CCC3(CC2)OCCO3)c([N+](=O)[O-])c1)N1CCOCC1	21.5*	0.7%	-0.6%	-0.2%	-4.0%	68.9*

Compound activity: PubChem BioAssay, National Center for Advancing Translational Sciences (NCATS)
